Laboratory results: PubChem BioAssay AID686979 (National Center for Advancing Translational Sciences (NCATS), 2013)
Out of some 420,000 compounds screened, about 50,000 (12%) were called active. A call without a number means that no potency is given here. Not shown: some 26% with an inconclusive outcome. The sample holds actives, similar compounds and a random draw of the others, so the mix is not that of the screen. Unmarked numbers belong to inactive results. The call rests on the fitted dose curve; in most records, active means well fitted inhibition curve with a large enough effect; inconclusive means small, poorly fitted or top-dose-only effect; inactive means flat fitted curve, though single readings scatter.

Test: qHTS for Inhibitors of human tyrosyl-DNA phosphodiesterase 1 (TDP1): qHTS in cells in presence of CPT; further: nearly all actives have a fitted effect of over 55% in size
Conditions: chicken DT40 Tdp1-/-;hTDP1 cells + 20 nM CPT, ATP luminescence, 48 h; series mostly up to 46.2 µM
Outline: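 Cell growth measured by CellTiter-Glo luminescence after a minimum 48 h, 37 C compound exposure with 20 nM CPT in Tdp1-knockout DT40 cells stably expressing hTDP1, seeded 400/well; qHTS titration format.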
Potency means the concentration at half of the fitted maximal effect.

Compound	Potency	activity change, negative = growth inhibition
CC(=O)Nc1cc2ccc(OC(C)=O)cc2oc1=O	inactive	–
COc1cc2c(cc1OC)C(/C=C/c1ccco1)=NCC2	23.1 µM (active)	–
O=S(=O)(c1ccc(Br)cc1)c1nnn2c1nc(NC1CCCCCC1)c1sccc12	inactive	–
Cc1ccn2c(=O)nc(SCC(=O)NCc3ccc4c(c3)OCO4)nc2c1	inactive	–
Cc1ccc(S(=O)(=O)N(CCCN(C)C)Cc2ccc3c(c2)OCO3)cc1	16.4 µM (active)	–
COc1ccc(-c2ccc(CN3C(CC(C)C)C(=O)N(Cc4cn(CC5CCCCC5)nn4)CCS3(=O)=O)cc2)cn1 (stereo not given)	20.6 µM (active)	–
CCCCN(C(=O)c1ccc2ccccc2c1)c1c(N)n(CCCC)c(=O)[nH]c1=O	inactive	–
Nc1c(-c2cccc(Cl)c2)cnn1-c1cccc([N+](=O)[O-])c1	inactive	–
COc1ccc(CC(=O)Nc2nc(-c3ccc(F)c(F)c3)cs2)cc1OC	10.3 µM (active)	–
CC(C)CCNC(=O)CC1C(=O)N(Cc2ccccc2)C(C)c2nc3ccccc3n21 (stereo not given)	inactive	–
C=CCOc1cccc(C2C(C(=O)c3ccc(C)o3)=C(O)C(=O)N2CCCn2ccnc2)c1 (stereo not given)	inactive	–
N#CC1=C(N)OC2=C(C(=O)CCC2)C1C1CC=CCC1 (stereo not given)	inactive	–
CC(=O)Nc1ccc(S(=O)(=O)N(C)c2nc3ccccc3nc2Cl)cc1	inactive	–
O=C(CN1C(=O)COc2ccc(Cl)cc21)N1CCOCC1	inactive	–
Cc1nnc(SCc2cc(=O)c3cc(F)ccc3[nH]2)n1C	inactive	–
CCCOc1ccccc1C1CC(=O)Nc2cc3c(cc21)OCO3 (stereo not given)	2.31 µM (active)	–
Cc1ccccc1S(=O)(=O)N1[C@@H](c2cccc(Cl)c2)C(C(=O)O)=CC[C@H]1c1ccc(Cl)cc1	inactive	–
FC(F)(F)c1ccnc(Oc2ccc(C3=NCCS3)cc2)c1	inactive	–
NC(=O)Cn1nc([N+](=O)[O-])nc1Oc1ccc(Br)cc1	inactive	–
CCCCCCn1c(=O)n2n(c1=O)C[C@]1(OC(=O)NCc3ccc(OC)c(OC)c3)CN(S(=O)(=O)c3ccc(C)cc3)C[C@]1(O)C2	23.1 µM (active)	–
Cc1cccc(NC(=O)C2CCN(S(=O)(=O)c3cccc4cccnc34)CC2)c1	inactive	–
O=C(CC1C(=O)NCCN1CC(c1ccccc1)c1ccccc1)NCC1CCOCC1 (stereo not given)	inactive	–

Compound	Potency	activity change, negative = growth inhibition
CCN(CC)C(=O)CSc1nc2ccccc2n1CC(=O)N1CCN(c2ccccc2OC)CC1	inactive	–
CCc1ccc(C(=O)N2CCN(S(=O)(=O)c3sc(C(=O)O)c(C)c3C(=O)O)CC2)cc1	inactive	–
CCOC(=O)C1CCN(S(=O)(=O)c2ccc3c(c2)N(C)C(=O)CC(=O)N3C)CC1	inactive	–
O=C(N[C@H]1C/C=C\C(c2ccc(F)cc2)N(Cc2ccccc2)C(=O)C1)OCC1c2ccccc2-c2ccccc21 (stereo not given in full)	18.4 µM (active)	–
CC(C)CC1(C(=O)NCc2ccccn2)C=CCN1C(=O)c1ccccc1 (stereo not given)	inactive	–
Cc1ccc(N(Cc2cc(=O)[nH]c3ccccc23)C(=O)CCl)cc1	2.91 µM (active)	–
OCCNc1nc(Nc2ccc(Cl)c(Cl)c2)nc2ccccc12	18.4 µM (active)	–
Cc1nnc(NC(=O)Cn2c(=O)sc3ccccc32)s1	inactive	–
O=C(COc1cccnc1[N+](=O)[O-])Nc1ccc(Cl)cc1F	inactive	–
CC(=O)NC(c1ccccc1)c1nc(-c2ccccc2C)cs1 (stereo not given)	inactive	–
COC(=O)COc1cccc2c(=O)n(CC(=O)NCCc3ccc(OC)c(OC)c3)ccc12	inactive	–
CCCCCCN1C[C@@H](O)[C@H](n2cc(COC(=O)c3ccccc3)nn2)C[C@@H]1c1ccc(Cl)cc1	inactive	–
CCC1CCc2c(sc(NC(C)=O)c2C#N)C1 (stereo not given)	inactive	–
Cn1c2ccccc2c(=O)c2c(=O)n(Cc3ccco3)c(COc3ccccc3)nc21	18.4 µM (active)	–
Cc1cc(C)c(S(=O)(=O)c2ccc(F)cc2C)c(=O)[nH]1	inactive	–
CCCCN1CC(COCc2ccccc2)OCCS1(=O)=O (stereo not given)	inactive	–
N#Cc1c(-c2ccccc2)nc(SCc2ccc([N+](=O)[O-])cc2)[nH]c1=O	inactive	–
CSc1ccc(NC(=O)/C=C/C(=O)O)cc1	inactive	–
CCOC(=O)Cn1c2c(c(-c3ccccc3OC)cc1=O)CCCC2	inactive	–
Cc1cc(Br)ccc1NC(=O)c1cnc(N2CCN(c3ccccn3)CC2)c2ccccc12	14.6 µM (active)	–
CCOC(=O)c1cn[nH]c1NC(=S)Nc1ccccc1	inactive	–
O=C(NCc1ccncc1)C1CCCN(S(=O)(=O)c2ccc(Br)cc2)C1 (stereo not given)	inactive	–

Compound	Potency	activity change, negative = growth inhibition
O=C(NCc1ccco1)c1cccn2c(=O)c3c4c(sc3nc12)CCCC4	9.2 µM (active)	–
COc1ccc(C(=O)N[C@H](C(=O)NCc2ccccc2)C(C)C)cc1	inactive	–
Cc1ccc(-n2c(C)nnc2SCC(=O)NC2CC2)cc1	inactive	–
COc1ccc(Nc2cc(=O)n(-c3ccccc3)c3c2c(=O)n(C)c(=O)n3C)cc1	inactive	–
O=C(Nc1ccccc1)Oc1cccc2cccnc12	0.651 µM (active)	–
COc1cc([N+](=O)[O-])ccc1NC(=S)N1CCN(c2ccccn2)CC1	inactive	–
Cc1cccc(C(=O)NCc2nnc(SC(C)C(=O)Nc3nnc(C)s3)n2C)c1 (stereo not given)	inactive	–
Cc1cc(OCCCC(=O)NCCN2C(=O)S/C(=C\c3cccnc3)C2=O)ccc1Cl	8.2 µM (active)	–
NC(=O)COc1ccc(NC(=O)c2ccccc2-c2ccccc2)cc1	inactive	–
Cc1nc2c(C(=O)NCc3ccc4c(c3)OCO4)c[nH]n2c(=O)c1Cc1ccccc1F	inactive	–
Cc1nnc(Sc2nc3c(c(=O)[nH]c(=O)n3C)n2Cc2ccccc2)s1	inactive	–
O=S1(=O)CC(N2CCN(CCO)CC2)CN1Cc1cn(Cc2cccc(Cl)c2)nn1 (stereo not given)	inactive	–
CC(C)(C)NC(=O)C(=O)NN=C1CCCCCCC1	inactive	–
CC1CCCCC1NC(=O)CSc1nnc(-c2ccncc2)n1CCCN(C)C (stereo not given)	inactive	–
C=CCNC(=O)c1ccc(C)c(Br)c1	inactive	–
CC(C)CCNC(=O)c1[nH]c(C(F)(F)F)nc1-c1ccccc1	inactive	–
CC1(C)Oc2ccc3ccc(=O)oc3c2/C(=N/O)C1=O	inactive	–
COc1cccc(N(C(=O)CNC(=O)c2ccco2)C(C(=O)NC2CCCCC2)c2cccnc2)c1 (stereo not given)	inactive	–
Cc1cc(C)n2c(NCc3ccccc3)c(CC(C)C)nc2n1	14.6 µM (active)	–
Cc1c(NC(=O)c2cc(=O)c3ccccc3o2)c(=O)n(-c2ccccc2)n1C	inactive	–
Cc1ccc(C(=O)NCC(=O)OCc2nnc(-c3ccccc3)o2)cc1	inactive	–
O=C(O)c1ccc(NN=CC2=C(N3CCOCC3)/C(=C/c3ccccc3)CC2)cc1	1.46 µM (active)	–

Compound	Potency	activity change, negative = growth inhibition
CCOc1ccc2oc(C(=O)N(CC)CC(=O)Nc3ccc(NC(C)=O)cc3)c(C)c2c1	inactive	–
COc1ccc(NC(=O)c2ccc3nc(CCc4ccccc4)oc3c2)c(OC)c1	inactive	–
CCCCC12CN3CC(C)(CN(C1)C3c1ccc(O)c(OC)c1)C2=O (stereo not given)	inactive	–
COc1ccc(-c2cc(C(=O)N(C)CC(=O)Nc3ccccc3Cl)c3ccccc3n2)cc1OC	20.6 µM (active)	–
CCOC(=O)c1ccccc1C(=O)N1CCOCCOCCOCC1	inactive	–
CC(C)c1nc(SCC(=O)NC(=O)NC(C)(C)C)n[nH]1	inactive	–
O=C(OCc1cc(=O)n2nc(C3CC3)sc2n1)c1ccccc1Cl	inactive	–
C#CCOCCOCCOCCNc1nc(N2CCN(C(=O)C([C@@H](C)CC)n3cc(C(N)COC(=O)C(F)(F)F)nn3)CC2)nc(N2CCN(C(=O)[C@H](CCCCN)n3cc(C(N)CC(C)C)nn3)CC2)n1 (stereo not given in full)	inactive	–
O=C(NCc1ccccc1Cl)C1CCN(S(=O)(=O)c2cccc3nonc23)CC1	inactive	–
COC(=O)c1ccccc1NC(=O)C1CCN(S(=O)(=O)c2cc(OC)ccc2OC)CC1	23.1 µM (active)	–
COC1C(CO)OC(n2cnc3c(=S)nc(N)[nH]c32)C1O (stereo not given)	16.4 µM (active)	–
O=C1C(c2[nH]c3ccccc3c2O)=Nc2ccccc21	inactive	–
O=C(O)CCCN1C(=O)c2ccccc2Sc2ncccc21	inactive	–
CC(C)CC(=O)NC(=S)NCc1ccccc1	inactive	–
Cc1cc(NCc2ccco2)n2c(nc3ccccc32)c1C#N	inactive	–
COc1ccc(NS(=O)(=O)c2ccc(NC(C)=O)cc2)cc1OC	9.2 µM (active)	–
CCCCC/C=C\CC1OC1CCCCCCCC(=O)O (stereo not given)	–	0.0245% [at 0.628 µM]
O=[N+]([O-])c1ccc(N2CCOCC2)cc1	inactive	–
CC1(C)CN(c2ccc(-c3ccnc4ncnn34)cc2)C1=O	inactive	–
Cc1cc(Cl)ccc1NC(=S)NCCCN1CCCC1=O	inactive	–
Cc1cccc(N2CCN(C(=O)c3ccccc3NC(=O)C3CCCCC3C(=O)O)CC2)c1 (stereo not given)	inactive	–
O=C(N/N=C/c1cccnc1)c1ccc(NC(=O)c2ccc(F)cc2)cc1	inactive	–

Compound	Potency	activity change, negative = growth inhibition
O=C(Nc1ccncc1)c1ccc([N+](=O)[O-])cc1Cl	inactive	–
COc1cc(NC(=O)CSc2nc3nc(C)c(Cc4ccc(C)cc4)c(C)n3n2)cc(OC)c1OC	13 µM (active)	–
CCNc1nc(NC(C)C)nc(OCCOC(=O)c2ccccc2)n1	inactive	–
CC(C)CCNC(=O)c1ccc2c(Cl)c3c(nc2c1)CCC3	inactive	–
O=C(NCC1Cc2cc(F)cc(-c3cnccn3)c2O1)C1COc2ccccc2O1 (stereo not given)	inactive	–
COc1cc(C(CCN2CCN(c3ccccc3)CC2)c2c(OC)cc(OC)c3ccc(=O)oc23)cc(OC)c1OC (stereo not given)	23.1 µM (active)	–
COc1ccnc(Oc2ccccc2)n1	inactive	–
CN1CCNC(=O)C1CC(=O)NCCC1=CCCCC1 (stereo not given)	inactive	–
CCS(=O)(=O)c1ccc(-c2cccc(NC(=O)c3ccc(Br)o3)c2)nn1	inactive	–
O=C(C(=O)N1CCN(c2ccccc2)CC1)c1ccc2c(c1)OCO2	inactive	–
CCCCCNC(=O)Cc1ccc(OC)cc1	inactive	–
CCc1nn(CCCC(=O)Nc2ccc(C)cc2C)c(=O)c2cc3occc3n12	inactive	–
CCC(C)N(C(=O)CSc1ncnc2c1cnn2-c1ccccc1)C1CCS(=O)(=O)C1 (stereo not given)	inactive	–
COc1cc(NC(=O)COC(=O)c2ccc([N+](=O)[O-])s2)cc(OC)c1OC	inactive	–
O=C(NC1CC1)C1CCCN(C(=O)NC2CCCCC2)C1 (stereo not given)	inactive	–
Nc1ccc(-c2nnc(-c3ccccc3)o2)cc1	inactive	–
CC1CCN(C(=O)Cn2nnnc2CN2CCOCC2)CC1	inactive	–
CCC(CC)NC(=O)CSc1nnc(-c2c[nH]c3ccccc23)o1	inactive	–
CN1CCN(C(=O)c2ccc(-c3ccc(Br)cc3)o2)CC1	inactive	–
O=C(NC(c1ccccc1)c1ccccc1)N1CCN(CCO)CC1	inactive	–
COc1ccccc1N(C)S(=O)(=O)c1ccc(C(=O)N2CCC(C(N)=O)CC2)cc1	inactive	–
COc1ccc2c(c1)C(=O)Nc1cc(Cl)ccc1N2	inactive	–
